Source: PubChem BioAssay AID720690 (Broad Institute, 2013)
Entries with a potency or affinity are not part of this list. The source made the active and inactive calls.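 The calls were made as follows: active = every repeat run showing a signal drop whose fitted half-maximal concentration is at most twice the top tested concentration; inconclusive = repeat runs disagree, or flat partial drop, or poor fit; inactive = the rest.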

Assay: general mammalian cell viability loss – activator set, cherry-pick, cytotoxicity control for miR-122 modulator project, dose response (AID 720690)
Conditions: HEK293T viability, CellTiter-Glo luminescence, 48 h; series mostly up to 26 µM

| SMILES | outcome |
| --- | --- |
| CN1C(=O)c2cc(NC(=O)c3ccccc3F)ccc2OC[C@H]2O[C@H](CC(=O)NCc3ccc4c(c3)OCO4)CC[C@@H]21 | inactive |
| CN(C(=O)c1ccccc1Cl)C1CCCCC1 | inactive |
| CCC(=O)N1[C@H](CN(C(C)C)S(C)(=O)=O)[C@@H](c2ccccc2)[C@@H]1CO | inactive |
| CN1C(=O)c2cc(NC(=O)c3cccs3)ccc2OC[C@@H]2O[C@@H](CC(=O)NCC(F)(F)F)CC[C@H]21 | inactive |
| CN1C(=O)c2cc(NC(=O)Nc3ccccc3F)ccc2OC[C@@H]2O[C@@H](CC(=O)NCc3ccc(-c4ccccc4)cc3)CC[C@H]21 | inactive |
| CN1C(=O)c2cc(NS(=O)(=O)c3ccc(Cl)cc3)ccc2OC[C@H]2O[C@H](CC(=O)N3CCc4ccccc4C3)CC[C@@H]21 | inactive |
| Cc1cc(C)cc(Oc2ccc(NC(=O)C3CC=CCC3C(=O)O)cc2)c1 (stereo not drawn) | inactive |
| COc1cc(C(=O)Nc2ccc(S(=O)(=O)N3CCCCC3C)cc2)cc(OC)c1OC (stereo not drawn) | inactive |
| CN1C(=O)c2cc(NC(=O)C3CCOCC3)ccc2OC[C@H]2O[C@H](CC(=O)NCc3ccc4c(c3)OCO4)CC[C@@H]21 | inactive |
| CC(C)c1ccc(CNC(=O)CSCC(=O)Nc2ccc3ccccc3c2)cc1 | inactive |
| C[C@@H]1CN([C@H](C)CO)S(=O)(=O)c2ccc(C#CC3CC3)cc2O[C@@H]1CN(C)C(=O)c1cccc(F)c1 | inactive |
| CCC(=O)N(C)C[C@@H]1[C@H](c2ccc(-c3ccccc3F)cc2)[C@H](CO)N1C(C)=O | inactive |
| COc1cc2nc(C3CCC3)n(NC(=O)C3CCCC(OC)C3)c(=O)c2cc1OC (stereo not drawn) | inactive |
| CCNC(=O)C[C@H]1CC[C@@H]2[C@H](COc3ccc(NC(=O)c4cccs4)cc3C(=O)N2C)O1 | inactive |
| COc1ccc(-c2ccc(C#N)c(OC(=O)c3c(Cl)cccc3Cl)n2)cc1 | inactive |
| COCC(=O)Nc1ccc2c(c1)C(=O)N(C)[C@H]1CC[C@@H](CC(=O)NCCCN(C)C)O[C@@H]1CO2 | inactive |
| COCC(=O)N(C)C[C@H]1Oc2cc(-c3ccccc3F)ccc2S(=O)(=O)N([C@H](C)CO)C[C@H]1C | inactive |
| COCC(=O)NC[C@H]1N[C@H](CO)[C@H]1c1ccc(C2=CCCC2)cc1 | inactive |
| CN(C)C(=O)c1ccc(-c2ccc([C@H]3[C@@H](CO)N4CCCCN(C(=O)C5CCCC5)C[C@@H]34)cc2)cc1 | inactive |
| COCC(=O)NC[C@H]1[C@@H](c2ccc(C3=CCCC3)cc2)[C@@H](CO)N1C(=O)C1CC1 | inactive |
| CN1C(=O)c2cc(NC(=O)c3cccs3)ccc2OC[C@@H]2O[C@@H](CC(=O)NCCN3CCCCC3)CC[C@H]21 | inactive |
| CCCNC(=O)C[C@@H]1CC[C@H]2[C@@H](COc3ccc(NC(=O)c4ccc(C(F)(F)F)cc4)cc3C(=O)N2C)O1 | inactive |
| Cc1ccc(-c2nc(C(Cl)Cl)c3ccccc3n2)cc1 | inactive |
| O=C(N/N=C/c1ccco1)c1cccc(N2CCCC2=O)c1 | inactive |
| CN1C(=O)c2cc(NC(=O)c3ccc(F)cc3)ccc2OC[C@@H]2O[C@@H](CC(=O)O)CC[C@@H]21 | inactive |
| Cc1cc(C(=O)Nc2cccc(O)c2)co1 | inactive |
| CCCNC(=O)N1C[C@@H]2[C@H](c3ccccc31)[C@@H](CO)N2C(=O)C1CCOCC1 | inactive |
| CC(C)NC(=O)N1C[C@@H]2[C@H](c3ccccc31)[C@@H](CO)N2C(=O)c1cccnc1 | inactive |
